48 compounds from PubChem BioAssay AID1508623 (National Center for Advancing Translational Sciences (NCATS), 2021) can be followed below.

SMILES strings stand for the structures. The whole screen tested about 48,000 compounds, of which about 450 (0.94%) were called active. Where a call stands in place of a potency, no number is given. Inconclusive results (about 19%) are left out. This is one part of a sample in which actives are shown more often than they occur. Unmarked numbers belong to inactive results. Calls come from the whole dose curve; as a rule, active = well fitted inhibition curve with a large enough effect; inconclusive = small, poorly fitted or top-dose-only effect; inactive = no such curve, though single readings can be large or run the other way.
Potency is the fitted concentration of half-maximal effect.

This assay in a line: Primary qHTS for Identification of Small Molecule Inhibitors of Huntingtin Promoter Activity. Note: nearly all actives have a fitted effect of over 50% in size. The settings on record: HEK293 HTT promoter firefly luciferase reporter (activity 0% = vehicle and -100% = no light), 24 h; series mostly up to 57.5 µM. The source says:
Assay Provider: Russell L. Margolis M.D.
Department Neurology, Johns Hopkins University School of Medicine, Baltimore, MD
Huntington's Disease (HD) is a neurodegenerative disorder caused by a CAG repeat expansion in exon 1 of huntingtin (HTT). While there are currently no disease-modifying treatments for HD, recent efforts have focused on development of nucleotide-based therapeutics to lower HTT expression. As an alternative to siRNA or oligonucleotide methods, we hypothesized that suppression of HTT expression might be accomplished by small molecules that either (1) directly decrease HTT expression by suppressing HTT promoter activity or (2) indirectly decrease HTT expression by increasing the promoter activity of HTT-AS, the gene antisense to HTT that appears to inhibit expression of HTT.
We developed and employed a high throughput screen for modifiers of HTT and HTT-AS promoter activity using luminescent reporter HEK293 cells; of the 52,041 compounds tested, we identified 898 replicable hits. We used a rigorous stepwise approach to assess compound toxicity and the capacity of the compounds to specifically lower huntingtin protein in 5 different cell lines, including HEK293 cells, HD lymphoblastoid cells, mouse primary neurons, HD iPSCs differentiated into cortical-like neurons, and HD hESCs. We found no compounds which were able to lower huntingtin without lowering cell viability in all assays, though the potential efficacy of a few compounds at non-toxic doses could not be excluded.
SEQUENCE No. (1, 2, 3, etc.); […] (e.g., Cells, Incubation, Reagent, etc.); VALUE and DESCRIPTION.
1; Reagent; 4 uL; 2,500 Hek293 luciferase reporter cells per wells
3; Compound; 23 nL; Control inhibitor / compound library
5; Reagent; 2.5 uL; Firefly Luc reagent; Dual-Glo Luciferase Reporter Assay System (Promega)
6; Time; 10 min; room temperature incubation
7; Detection; Luminescence; FLuc
NOTES (numbers refer to sequence above)
1; High-throughput screening, measuring luminescence from a Hek293 luciferase reporter, was performed in 1,536 well white-walled tissue-culture treated plates. 2,500 cells were plated in 4 µL of Opti-MEM per well using a Multidrop Combi Reagent Dispenser (ThermoFisher).
2; Assay plates were cultured for 24 hours.
3; Control inhibitor (PTC124; final concentration of 50 uM) and compound library (at final concentrations of 460 nM - 57.5 uM) were added to the assay plate using the Kalypsis Pintool Robotic System equipped with 1536 pinheads.
4; Cells were then incubated for 24 hours at 37 degrees C prior to luminescence measurements.
5; In all cases, luminescence was measured using the Dual-Glo Luciferase Reporter Assay System (Promega) following the manufacturer's instructions.
6; Room temperature incubation.
7; Luminescence signal was obtained using the PerkinElmer ViewLux plate reader. Results were normalized to vehicle control (0% activity) and zero RLU (-100% activity).
(In general: Quantitative high-throughput screening tests each substance at several concentrations.)
For `CCN(CC)CCNC(=O)CN1N=C(c2ccc(OC)cc2)CCC1=O`, the Potency result is “inactive”. With `O=c1n(Cc2cccc(C(F)(F)F)c2)c2ccccc2c2nc(-c3ccccc3)nn12`, the Potency result was “inactive”. On the same count and under the same terms, with `COc1ccc(Br)cc1C1CC(=O)Nc2c1c(C)nn2-c1nc(C)cc(C)n1` (stereo not drawn) the entry was “inactive”. As for `Cc1cc2c(cc1S(=O)(=O)CCC(=O)NCc1ccccc1)OCC(=O)N2`, the Potency entry is “inactive”. In the case of `COc1ccc(OC)c2sc(N3CCN(C(=O)C4COc5ccccc5O4)CC3)nc12` (stereo not drawn), the Potency entry is “inactive”.

With `COc1ccc(Cl)cc1N(C)C(=O)c1cc2c(=O)oc3ccc(C)cc3c2s1`, the Potency entry was “inactive”.

For the compound `CCc1nn(CC(=O)NCC(C)c2ccccc2)c(=O)c2cc3occc3n12` (stereo not drawn), the Potency result was “inactive”. Take `CCN(C(=O)Cn1c(=O)nc(-c2ccccc2)c2cc(Cl)ccc21)c1cccc(C)c1`: the Potency result was “inactive”. For `Cc1ccc(-c2nn(CCC(=O)Nc3ccc(OC(F)(F)F)cc3)c(=O)c3ccccc23)cc1`, the Potency entry was “inactive”. Regarding `COc1ccc(Cn2ccn(Cc3cccc(OC)c3)c(=O)c2=O)cc1`, the Potency entry was “inactive”. `COc1ccc(Nc2ncc(C(=O)Nc3cc(C)ccc3OC)c3ccccc23)cc1`: the Potency result was “inactive”. With `CC(=O)Nc1ccc(S(=O)(=O)N2CCN(c3ccccc3)CC2)cc1`, the Potency entry was “inactive”.

For `CCOC(=O)c1cccc(NS(=O)(=O)c2cc(-c3cnc(C)o3)ccc2OC)c1`, the Potency result was “inactive”. Regarding `CCCCNC(=O)CSc1nc2cc3c(cc2c(=O)n1CCCCCC(=O)NCc1ccc2c(c1)OCO2)OCO3`, the Potency entry is “inactive”.

In the case of `Cc1ccc(Cl)cc1-n1ncc2c(N3CCC(C(N)=O)CC3)ncnc21`, the Potency entry is “inactive”. On to `CCc1ccc(CN(Cc2ccco2)C(=O)COc2ccc(Cl)c(C)c2)cc1`, for which the Potency entry is “inactive”. Consider `COc1cccc(-c2n[nH]c3c2C(c2cccc(O)c2)N(C)C3=O)c1` (stereo not drawn), for which the Potency entry is “inactive”.

`COc1ccc(-c2noc(-c3ccc(N4CCN(c5ccccc5)CC4)c([N+](=O)[O-])c3)n2)cc1OC`: the Potency entry is “inactive”.

Turning to `Cc1ccc(NC(=O)c2cc(S(=O)(=O)NCCC3=CCCCC3)ccc2F)cc1C`, the Potency is 28.2 µM (active). On to `CCCCN(CC)CCCNC(=O)c1nn(C)c2c1CS(=O)(=O)c1ccccc1-2`, for which the Potency result was “inactive”. As for `CC(=O)c1sc(N2C(=O)c3oc4ccccc4c(=O)c3C2c2ccc(C)cc2)nc1C` (stereo not drawn), the activity change, negative = inhibition is -13.5% [at 11.5 µM]. As for `N#Cc1ccc(-c2cccs2)nc1SCc1ccc(Br)cc1`, the Potency entry was “inactive”. For `Cc1c(CCNC(=O)c2ccc(C(F)(F)F)cc2)sc2nc(-c3ccc(F)cc3)nn12`, the Potency result is “inactive”. With `CN(C(=O)CN1C(=O)CCSc2ccc(S(=O)(=O)N3CCCC3)cc21)c1ccccc1`, the Potency result was “inactive”.

With `Cc1ccc(CCNC(=O)c2ccc(CNS(=O)(=O)c3ccc(C)cc3)cc2)cc1`, the Potency entry is “inactive”. As for `CSc1ncc(C(=O)NCc2ccccc2Cl)c(C(F)(F)F)n1`, the Potency entry was “inactive”. The same measure, in the same setting: the entry for `COc1cc(NS(=O)(=O)c2cccs2)cc(OC)c1` is “inactive”. Consider `COc1cccc(NC(=O)Cn2c(=O)cc(C)c3c(C)nn(-c4cccc(F)c4)c32)c1`, for which the Potency entry was “inactive”. On to `Cc1ccc(CCNC(=O)Cn2c(-c3cccs3)cc3cc(F)ccc32)cc1`, for which the Potency result is “inactive”. Consider `O=C(COc1ccccc1)NCc1ccc2c(c1)CCN2C(=O)c1ccc(F)cc1`, for which the Potency result is “inactive”. In the case of `COc1ccc(NC(=O)c2ccc3nc(CCc4ccccc4)oc3c2)c(OC)c1`, the Potency result was “inactive”. As to `Cc1cc(OCC(=O)NCC2(N(C)C)CCCCC2)cc(C)c1Cl`, the Potency result was “inactive”.

As for `CCOc1ccc2oc(=O)cc(CN3CCN(C(=O)c4ccc(F)cc4)CC3)c2c1`, the Potency entry was “inactive”. For `COc1ccc(NC(=O)CCCN2C(=O)CCn3nc(-c4cn(C)c5ccccc45)cc32)cc1OC`, the Potency entry is “inactive”. Same read-out and setting: the figure for `Cc1ccc2nc(-c3ccc(C)c(NC(=O)Cc4ccccc4)c3)oc2c1` is 12.6 µM (active).

Regarding `Cc1ccc(-n2cnc3cc(C(=O)NCCC4=CCCCC4)ccc32)cc1Cl`, the Potency result was “inactive”. Same read-out and setting: the entry for `CC(C)CC(=O)NCC(c1ccc2c(c1)OCO2)N1CCN(c2ccc(F)cc2)CC1` (stereo not drawn) is “inactive”; for `CC(C)NC(=O)C1CCC(Cn2c(=O)c3sccc3n(Cc3ccc(F)cc3)c2=O)CC1` (stereo not drawn) it is “inactive”; for `Fc1ccc(C(Nc2ccc(Cl)c(C(F)(F)F)c2)c2nnc(-c3ccccc3)o2)cc1` (stereo not drawn) it is “inactive”. In the case of `CCc1ccc(NC(=O)CN2C(=O)CCSc3ccc(S(=O)(=O)N4CCCC4)cc32)cc1`, the Potency result was “inactive”. For the compound `COc1ccc(OCCn2cc(C(=O)C3CCCCC3)c3ccccc32)cc1`, the Potency entry was “inactive”.

As for `CCCCC(=O)OC1=CN(Cc2ccccc2)S(=O)(=O)c2ccccc21`, the Potency result was “inactive”.

As to `CC(C)c1ccc(NC(=O)c2cc(S(=O)(=O)N3CCc4ccccc4C3)ccc2F)cc1`, the Potency result is “inactive”. `CCc1ccccc1NC(=O)Cn1c(=O)n(CC2CCC(C(=O)NCCc3ccccc3)CC2)c(=O)c2ccccc21` (stereo not drawn): the Potency result is “inactive”.

`Cc1ccc(NC(=O)C2CCN(S(=O)(=O)c3cc(-c4noc(C)n4)ccc3C)CC2)c(C)c1`: the Potency was 11.2 µM (active). In the case of `Cc1ccc(C)n1-c1nnc(N2CCC(C(=O)NCc3ccccc3Cl)CC2)s1`, the Potency entry is “inactive”. For `Cc1ccc(SCC(=O)Nc2ccc3oc(-c4ccccc4F)nc3c2)cc1`, the Potency entry was “inactive”. For `COc1cccc(Nc2nc3ccccc3c3nncn23)c1`, the Potency entry is “inactive”.
